The panel holds about 79,000 compounds, 15% with a hit somewhere; the sample as a whole holds those more often. The source made the active and inactive calls. Rule as the data show it: active = growth inhibition above about 70%; inactive = the rest.
Assays:
[1] = NCI Yeast Anticancer Drug Screen. Data for the rad52 strain (AID 147);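 also: 0% = growth of vehicle-treated control cultures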; settings: S. cerevisiae rad52 mutant growth inhibition, active compounds read high
Procedure, shortened: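 Screen used a yeast mutant impaired in DNA repair. After compound exposure, growth was measured. Values reflect inhibition compared with vehicle-treated cells.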

[2] = NCI Yeast Anticancer Drug Screen. Data for the wt1 strain (AID 149);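 also: 0% = growth of vehicle-treated wt1 cultures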; settings: S. cerevisiae wt1 strain (SPY 50644) growth inhibition, active compounds read high
Procedure, shortened: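 wt1 yeast, compound-treated; % growth inhibition vs vehicle control.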

[3] = NCI Yeast Anticancer Drug Screen. Data for the rad50EPP+ strain (AID 151);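 also: 0% = growth of vehicle-treated control cultures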; settings: S. cerevisiae rad50 mutant strain, active compounds read high
Procedure, shortened: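 Exposing the rad50EPP+ strain to each compound, growth was compared with vehicle-only cultures to give inhibition.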

[4] = NCI Yeast Anticancer Drug Screen. Data for the mgt1 strain (AID 153); settings: S. cerevisiae mgt1 mutant growth inhibition, active compounds read high
Procedure, shortened: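 Genetically defined yeast (mgt1) treated with compound; inhibition of growth expressed against vehicle-treated controls.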

[5] = NCI Yeast Anticancer Drug Screen. Data for the rad50 strain (AID 155);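 also: 0% = growth of vehicle-only cultures of the same strain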; settings: S. cerevisiae rad50 strain growth inhibition, active compounds read high
Procedure, shortened: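 Genetically altered yeast (DNA repair pathway); compound treatment; growth inhibition vs vehicle ctrl.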

[6] = NCI Yeast Anticancer Drug Screen. Data for the mec2-1 strain (AID 157); settings: S. cerevisiae mec2-1 strain, active compounds read high
Procedure, shortened: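 Readout is yeast growth inhibition, normalised to vehicle-treated controls, in the mec2-1 strain exposed to compound.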

[7] = NCI Yeast Anticancer Drug Screen. Data for the rad14 strain (AID 159);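 also: 0% = growth of vehicle-treated control cultures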; settings: S. cerevisiae rad14 strain growth inhibition, active compounds read high
Procedure, shortened: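 Test compounds were applied to a repair-deficient yeast strain. Its growth was then compared with that of cultures given vehicle alone, and inhibition was expressed relative to those controls.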

[8] = NCI Yeast Anticancer Drug Screen. Data for the sgs1 mgt1 strain (AID 161);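 also: 0% = growth of cultures given vehicle only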; settings: S. cerevisiae sgs1 mgt1 strain, active compounds read high
Procedure, shortened: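 Percent growth inhibition was derived by comparing compound-exposed mutant yeast with vehicle-exposed cultures. The strain carries alterations in DNA damage repair.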

[9] = NCI Yeast Anticancer Drug Screen. Data for the cln2 rad14 strain (AID 165);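 also: 0% = growth equal to vehicle treated cultures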; settings: S. cerevisiae cln2 rad14 strain, active compounds read high
Procedure, shortened: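 Relative to vehicle controls, growth inhibition of compound-treated cln2 rad14 yeast was recorded.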

[10] = NCI Yeast Anticancer Drug Screen. Data for the bub3 strain (AID 167); settings: S. cerevisiae bub3 mutant strain, active compounds read high
Procedure, shortened: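 Yeast carrying a defined mutation is treated with each compound, and growth is compared with that of vehicle-exposed cells to give inhibition.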

[11] = NCI Yeast Anticancer Drug Screen. Data for the wt2 strain (AID 169);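 also: 0% = growth of vehicle-treated yeast cultures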; settings: S. cerevisiae wt2 strain growth inhibition, active compounds read high
Procedure, shortened: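 Values express reduction in yeast growth under compound treatment, referenced to vehicle-treated cells.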

[12] = NCI Yeast Anticancer Drug Screen. Data for the mlh1 strain (AID 171);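 also: 0% = growth of vehicle-treated control cultures of the same strain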; settings: S. cerevisiae mlh1 strain growth inhibition, active compounds read high
Procedure, shortened: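 Steps: expose the defined-mutant yeast strain to compound; expose a parallel culture to vehicle; measure growth; express compound effect as inhibition relative to the vehicle culture.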

[13] = NCI Yeast Anticancer Drug Screen. Data for the mlh1 rad18 strain (AID 175); settings: S. cerevisiae mlh1 rad18 strain growth inhibition, active compounds read high
Procedure, shortened: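 Test agents were incubated with a yeast strain of defined genotype (DNA damage repair defect). Inhibition of growth was derived by comparison with vehicle-exposed cultures.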

[14] = NCI Yeast Anticancer Drug Screen. Data for the rad18 strain (AID 177); settings: S. cerevisiae rad18 mutant growth inhibition, active compounds read high
Procedure, shortened: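 A genetically defined yeast mutant impaired in DNA damage repair was treated with test compounds, then its growth was measured against cultures receiving vehicle alone.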

[15] = NCI Yeast Anticancer Drug Screen. Data for the CLN2oe strain (AID 163);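 also: 0% = growth of vehicle-only control cultures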; settings: S. cerevisiae CLN2oe strain, active compounds read high
Procedure, shortened: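 Values reflect how much compound exposure reduced yeast growth, referenced to vehicle-exposed cells. Assay organism is a strain with a defined genetic change affecting cell-cycle control.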

[16] = NCI Yeast Anticancer Drug Screen. Data for the sgs1 strain (AID 173);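 also: 0% = growth of vehicle-only control cultures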; settings: S. cerevisiae sgs1 mutant, active compounds read high
Procedure, shortened: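 Treat defined-mutant yeast with compound; measure growth; calculate inhibition relative to vehicle-treated cells.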

[17] = at 5.0 µM (retest, dose inferred, filed as 0.5)
[18] = at 50.0 µM (retest, dose inferred, filed as 5.0)

Measured: growth inhibition

NC(N)=NCCCS(=O)(=O)Nc1ccc(Nc2c3ccccc3nc3cc([N+](=O)[O-])ccc23)cc1
active: [1]; at 33.0 µM 79% | [1]; at 100.0 µM 91% | [5]; at 33.0 µM 83% | [5]; [18] 88% | [5]; at 50.0 µM 72.9% | [5]; at 100.0 µM 89% | [6]; [18] 74% | [6]; at 100.0 µM 70% | [7]; at 100.0 µM 81% | [8]; [18] 83% | [10]; [18] 70% | [10]; at 100.0 µM 74% | [12]; at 100.0 µM 81% | [13]; [18] 83% | [14]; at 100.0 µM 74%
inactive: [1]; at 1.2 µM -26% | [1]; at 3.7 µM 8% | [1]; at 11.0 µM 36% | [2]; at 1.2 µM -20% | [2]; at 3.7 µM -18% | [2]; at 11.0 µM -26% | [2]; at 33.0 µM -15% | [2]; at 100.0 µM 42% | [3]; at 1.2 µM -21% | [3]; at 3.7 µM -11% | [3]; at 11.0 µM 17% | [3]; at 33.0 µM 44% | [3]; at 100.0 µM 68% | [4]; at 1.2 µM -24% | [4]; at 3.7 µM -29% | [4]; at 11.0 µM -10% | [4]; at 33.0 µM 18% | [4]; at 100.0 µM 65% | [5]; at 1.2 µM -4% | [5]; at 3.7 µM -4% | [5]; [17] 23% | [5]; at 11.0 µM 44% | [6]; at 1.2 µM -37% | [6]; at 3.7 µM -32% | [6]; [17] -22% | [6]; at 11.0 µM -26% | [6]; at 33.0 µM 11% | [6]; at 50.0 µM 60% | [7]; at 1.2 µM -10% | [7]; at 3.7 µM -1% | [7]; at 11.0 µM -1% | [7]; at 33.0 µM 31% | [8]; [17] 20% | [8]; at 50.0 µM 63.1% | [9]; [17] -18% | [9]; [18] 66% | [9]; at 50.0 µM 47.4% | [10]; at 1.2 µM 0% | [10]; at 3.7 µM 0% | [10]; [17] 11% | [10]; at 11.0 µM -10% | [10]; at 33.0 µM 3% | [10]; at 50.0 µM 57.8% | [11]; at 1.2 µM -49% | [11]; at 3.7 µM -58% | [11]; at 11.0 µM -77% | [11]; at 33.0 µM 23% | [11]; at 100.0 µM 50% | [12]; at 1.2 µM -20% | [12]; at 3.7 µM -10% | [12]; at 11.0 µM 3% | [12]; at 33.0 µM 32% | [13]; [17] -8% | [14]; at 1.2 µM -28% | [14]; at 3.7 µM -39% | [14]; at 11.0 µM -41% | [14]; at 33.0 µM -13%

C=C1N(C)c2ccc(Cl)cc2C1(C)C
active: [1]; at 100.0 µM 94% | [2]; at 100.0 µM 92% | [4]; at 100.0 µM 97% | [5]; [18] 99% | [5]; at 50.0 µM 88.9% | [5]; at 100.0 µM 94% | [6]; [17] 77% | [6]; [18] 100% | [6]; at 50.0 µM 90.1% | [6]; at 100.0 µM 96% | [7]; at 100.0 µM 95% | [8]; [18] 88% | [15]; at 100.0 µM 96% | [9]; [18] 86% | [10]; [18] 93% | [10]; at 100.0 µM 97% | [11]; at 100.0 µM 94% | [12]; at 100.0 µM 94% | [16]; at 100.0 µM 92% | [13]; [18] 100% | [13]; at 50.0 µM 88.9% | [14]; at 100.0 µM 94%
inactive: [1]; at 1.2 µM -26% | [1]; at 3.7 µM -25% | [1]; at 11.0 µM -38% | [1]; at 33.0 µM -7% | [2]; at 1.2 µM -37% | [2]; at 3.7 µM -28% | [2]; at 11.0 µM -30% | [2]; at 33.0 µM -21% | [3]; at 1.2 µM -5% | [3]; at 3.7 µM -7% | [3]; at 11.0 µM -23% | [3]; at 33.0 µM -18% | [3]; at 100.0 µM -6% | [4]; at 1.2 µM -23% | [4]; at 3.7 µM 0% | [4]; at 11.0 µM 0% | [4]; at 33.0 µM 29% | [5]; at 1.2 µM 4% | [5]; at 3.7 µM -22% | [5]; [17] 68% | [5]; at 11.0 µM -26% | [5]; at 33.0 µM 20% | [6]; at 1.2 µM -3% | [6]; at 3.7 µM 4% | [6]; at 11.0 µM -8% | [6]; at 33.0 µM 19% | [7]; at 1.2 µM -33% | [7]; at 3.7 µM -37% | [7]; at 11.0 µM -23% | [7]; at 33.0 µM 12% | [8]; [17] -6% | [15]; at 1.2 µM -16% | [15]; at 3.7 µM -31% | [15]; at 11.0 µM -22% | [15]; at 33.0 µM 4% | [9]; [17] 64% | [10]; at 1.2 µM 18% | [10]; at 3.7 µM 28% | [10]; [17] -1% | [10]; at 11.0 µM 5% | [10]; at 33.0 µM 28% | [11]; at 1.2 µM -30% | [11]; at 3.7 µM -30% | [11]; at 11.0 µM -28% | [11]; at 33.0 µM -23% | [12]; at 1.2 µM -45% | [12]; at 3.7 µM -43% | [12]; at 11.0 µM -30% | [12]; at 33.0 µM 3% | [16]; at 1.2 µM -24% | [16]; at 3.7 µM -46% | [16]; at 11.0 µM -47% | [16]; at 33.0 µM 1% | [13]; [17] 57% | [14]; at 1.2 µM -2% | [14]; at 3.7 µM -18% | [14]; at 11.0 µM -26% | [14]; at 33.0 µM 15%

O=C(O)c1cccc2cccc(-c3c4ccc(=O)cc-4oc4cc(O)ccc34)c12
inactive: [1]; at 1.2 µM 8% | [1]; at 3.7 µM 33% | [2]; at 1.2 µM -5% | [2]; at 3.7 µM 5% | [2]; at 11.0 µM 54% | [2]; at 33.0 µM 69% | [3]; at 1.2 µM 10% | [3]; at 3.7 µM 29% | [4]; at 1.2 µM 20% | [4]; at 3.7 µM 41% | [5]; at 1.2 µM 29% | [5]; at 3.7 µM 56% | [5]; [17] 29% | [6]; at 1.2 µM 18% | [6]; at 3.7 µM 24%
active: [1]; at 11.0 µM 79% | [1]; at 33.0 µM 78% | [1]; at 100.0 µM 94% | [2]; at 100.0 µM 94% | [3]; at 11.0 µM 70% | [3]; at 33.0 µM 73% | [3]; at 100.0 µM 93% | [4]; at 11.0 µM 79% | [4]; at 33.0 µM 88% | [4]; at 100.0 µM 96% | [5]; at 11.0 µM 82% | [5]; at 33.0 µM 79% | [5]; [18] 97% | [5]; at 50.0 µM 90.5% | [5]; at 100.0 µM 92%

Reference: PubChem BioAssay (NCI)
